GLS inhibitor = qHTS for Inhibitors of Glutaminase (GLS). Glutaminase kidney isoform, mitochondrial (Homo sapiens), O94925. GLS enzymatic activity, qHTS titration. Potency, µM (series often up to 45.5 µM), for the others: at the highest dose activity change, negative = inhibition, hits mostly inhibitors. actives 0.21% (n = 410,000); also: potency is read from the fitted curve at half-maximal effect; % is scaled to controls: 0 for no effect and ±100 for the full control effect
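Read-out is an Amplex red fluorescence increase coupled through glutamate oxidase and HRP, measured before and after 30 min room-temperature incubation. hKGA is in 45 mM KH2PO4 (pH 8.2) with 0.02% Tween-20; glutamine added as 1mM solution.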
CCT chaperon mod = High-Throughput Screening for Modulators of Cytosolic Chaperonin Activity; purified chaperonin ATPase assay, HTRF ADP detection, 30 min; actives 0.3% (n = 360,000); activity change, % (no concentration beside the values), hits read low; in the data active = activity change below about -30%; also: % is scaled to controls: 0 for no effect and ±100 for the full control effect
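We incubate TRiC, 40 or 20 nM final, with library compounds at 76 uM and 10 uM ATP for 30 min at 37 °C. ADP formed is detected with Transcreener HTRF reagents after 30 min at room temperature.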
Tb PGK inh = qHTS Assay to Find Inhibitors of Phosphoglycerate Kinase | Phosphoglycerate kinase, glycosomal (Trypanosoma brucei brucei), P07378 | PGK/GAPDH coupled, Kinase-Glo luminescence, 60 min | Potency, µM (doses to about 57.5 µM), inactives show at the highest dose activity change, negative = inhibition, usual class: inhibitors | actives 0.043% (n = 380,000) | AID 602233, 2012; also: potency is read from the fitted curve at half-maximal effect; % is scaled to controls: 0 for no effect and ±100 for the full control effect; nearly all actives have a fitted effect of over 60% in size
Target sequence (P07378 whole entry, looked up): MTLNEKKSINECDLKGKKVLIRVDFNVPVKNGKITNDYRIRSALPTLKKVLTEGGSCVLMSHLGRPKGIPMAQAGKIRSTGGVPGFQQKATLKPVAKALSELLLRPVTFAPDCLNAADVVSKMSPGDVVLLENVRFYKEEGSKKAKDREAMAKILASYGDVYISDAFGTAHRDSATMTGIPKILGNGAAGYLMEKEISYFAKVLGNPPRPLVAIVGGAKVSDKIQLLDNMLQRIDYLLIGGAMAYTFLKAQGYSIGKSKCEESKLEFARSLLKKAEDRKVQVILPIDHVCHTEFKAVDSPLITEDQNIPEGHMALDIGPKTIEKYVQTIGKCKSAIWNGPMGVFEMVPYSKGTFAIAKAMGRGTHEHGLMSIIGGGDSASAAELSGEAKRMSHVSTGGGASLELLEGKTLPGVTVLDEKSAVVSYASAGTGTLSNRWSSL
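Luminescent ATP detection (Kinase-Glo Plus) follows a 60-minute room-temperature incubation, with wells lacking PGK as controls. Buffer: 100 mM TEA (pH 7.6), 5 mM MgCl2, 0.01% Tween-20. Coupling enzyme GAPDH (100 nM final) supplies unstable 1,3-BPG in-well.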
PI4K2A block = qHTS for small molecular inhibitors of PI4K2A. Phosphatidylinositol 4-kinase type 2-alpha (Homo sapiens), Q9BTU6. purified PI4K2A, ADP-Glo luminescence, 1 h; hits give low values. activity change, negative = inhibition, % at 76.9 µM. actives 0.13% (n = 420,000). AID 1346378, 2018; in the data active = activity change below about -50%; inconclusive = mostly about -30% to -49%;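 also: -100% = wells without enzyme as full effect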
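In this quantitative HTS, ADP production by PI4K2A was quantified luminescently after 1 h at ambient temperature; 100 microM adenosine served as plate-quality control.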
PINK1 expr mod = A Quantitative High throughput Screen to Identify Chemical Modulators of PINK1 Expression | PINK1 immunofluorescence, high-content cytometry, 24 h | AID 624263, 2012 | actives 0.2% (n = 410,000) | Potency, µM (top dose mostly 76.6 µM), for inactives: at the highest dose activation (PINK1 increase), hits mostly activators; active = well fitted activation curve with a large enough effect; inconclusive = small, poorly fitted or top-dose-only effect; cell line not stated here; also: potency is read from the fitted curve at half-maximal effect; % of control where 0% means no effect; nearly all actives have a fitted effect of over 65% in size
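Stable cell line treated 24 h with compounds at 5 concentrations (CCCP controls), then fixed and immunostained for PINK1 plus nuclear and cell stains; PINK1 immunofluorescence quantified by laser-scanning microplate cytometry.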
Active calls of the source: *; ! = not confirmed by another sample; [ ] = remark or other dose. Most compounds without a hit are left out; they make up all but 0.78% or so of the library. Unless noted, calls follow the shape of the dose curve; as a rule, active = well fitted curve in the direction sought with a large enough effect; inconclusive = small, poorly fitted or top-dose-only effect, or another doubt; inactive = no such curve, though single readings can be large; an effect the other way counts as inactive or inconclusive.

`N#Cc1ccc(CSc2nnc(NC(=O)c3ccc4ncsc4c3)s2)cc1` gave GLS inhibitor 4µM*, CCT chaperon mod -16, Tb PGK inh inconclusive, PI4K2A block 0 and PINK1 expr mod 7%.
Screening CCOc1ccccc1N1C(=O)CC(Sc2ncccc2C(=O)O)C1=O (centres undefined) returned GLS inhibitor 18µM*, CCT chaperon mod 1, Tb PGK inh 2% and PI4K2A block 0.
`COCC(=O)Nc1cc(C(=O)N2CCCC(C(N)=O)C2)cc2nc(-c3ccccc3)n(C)c12` (centres undefined) gave PINK1 expr mod 0%.
Screening S=c1[nH]nc(-c2ccc3ncccc3c2)n1-c1ccc2c(c1)OCCO2 returned GLS inhibitor 6.3µM*, CCT chaperon mod 1, Tb PGK inh -1%, PI4K2A block -6 and PINK1 expr mod 1%.
`Cc1ccc2c(c1)c1c3n2CCNC3CCC1` (centres undefined) gave GLS inhibitor 20%, CCT chaperon mod -61*!, Tb PGK inh -8%, PI4K2A block -4 and PINK1 expr mod 0%.
`CCCc1nnc(SCC(=O)N2CCCC2)n1Cc1ccco1` gave GLS inhibitor 10%, CCT chaperon mod -47*, Tb PGK inh inactive, PI4K2A block -20 and PINK1 expr mod 3%.
CN(Cc1ccccc1)C(NC(=O)c1ccccc1)C(Cl)(Cl)Cl (centres undefined) was read as GLS inhibitor -4%, CCT chaperon mod -39*, Tb PGK inh inactive, PI4K2A block -1 and PINK1 expr mod 0%[38.3 µM].
For Cc1cc(C(=O)NCC2CCC3(CCN(Cc4ccc(-c5ccccc5)cc4)CC3)O2)n(C)n1 (centres undefined) the results were PINK1 expr mod 1%.
`CSc1ccc(C2=CC(=O)C[C@H](c3ccc(F)cc3)C2)cc1` gave GLS inhibitor 0%, CCT chaperon mod -39*, Tb PGK inh inactive, PI4K2A block -4 and PINK1 expr mod 0%.
`CCc1cccc(NC(=O)C2CCC(CNS(=O)(=O)c3csc(C(N)=O)c3)CC2)c1` (centres undefined) gave GLS inhibitor -15%, Tb PGK inh -6%, PI4K2A block -3 and PINK1 expr mod 5%.
For CCc1ccc2nc(N3CCN(C)CC3)c(C#N)cc2c1 the results were GLS inhibitor 1%, CCT chaperon mod -49*, Tb PGK inh -5%, PI4K2A block 0 and PINK1 expr mod -1%.
`COc1c(OC(C)=O)ccc(/C=C/c2ccc3ccccc3n2)c1[N+](=O)[O-]` gave GLS inhibitor 4%, CCT chaperon mod 0, Tb PGK inh -1%, PI4K2A block 12 and PINK1 expr mod 10µM*.
Screening COC(=O)NC(NC(=S)Nc1ccc([N+](=O)[O-])cc1)C(Cl)(Cl)Cl (centres undefined) returned GLS inhibitor -4%, CCT chaperon mod 1, Tb PGK inh -9%, PI4K2A block 7 and PINK1 expr mod 20µM*.
`COc1ccccc1-c1noc2c1C(=O)N(Cc1cn(C3CCCC3)nn1)CC2` gave GLS inhibitor -2%, CCT chaperon mod -38*, PI4K2A block -1 and PINK1 expr mod 0%.
For O=C(O)C1Sc2[nH]c(=O)sc2C2c3ccc(O)cc3OC(=O)C12 (centres undefined) the results were GLS inhibitor 8.9µM*, CCT chaperon mod -11, Tb PGK inh inactive, PI4K2A block -14 and PINK1 expr mod 0%.
O=c1c(-c2ccc([N+](=O)[O-])cc2)coc2c(O)c(O)ccc12 was read as GLS inhibitor 48%, CCT chaperon mod 0, Tb PGK inh 8.9µM*, PI4K2A block 2 and PINK1 expr mod -2%.
`CC(C)(C)n1nnnc1C(c1ccccc1)N1CCc2ccccc2C1` (centres undefined) gave GLS inhibitor -2%, CCT chaperon mod -57*, Tb PGK inh -2%, PI4K2A block 1 and PINK1 expr mod 10%.
For Cc1ncc2c(c1CNC(=O)c1ccc3c(c1)OCO3)CCN(C(=O)c1cccc(-n3cccn3)c1)C2 the results were PINK1 expr mod -1%.
For COc1cccc(CNc2ncnc3sc(C(=O)N4CC5CCC4C5)c(C)c23)c1OC (centres undefined) the results were PINK1 expr mod -1%.
N#Cc1ccc2c(=O)n(-c3ccccc3)sc2c1 was read as GLS inhibitor inconclusive, CCT chaperon mod 1, Tb PGK inh 1%, PI4K2A block -4 and PINK1 expr mod -1%.
CCC1CN(CCNC(=O)c2cn3cc(C)ccc3n2)Cc2cc(OC)ccc2O1 (centres undefined) was read as PINK1 expr mod 3%.
For O=C(CN1CCOCC1)NN=C(c1ccccc1)c1ccccc1 the results were GLS inhibitor 4%, CCT chaperon mod 0, Tb PGK inh -4%, PI4K2A block 4 and PINK1 expr mod 1%.
`CN(Cc1cc(Cl)cc(Cl)c1)[C@H]1C[C@H]2c3[nH]c4ccccc4c3CCN2C(=O)[C@H]1CO` gave GLS inhibitor 6%, CCT chaperon mod 0, Tb PGK inh inactive, PI4K2A block -2 and PINK1 expr mod 45µM*.
Screening Cc1ccccc1/C=N/Nc1nc2ccccc2[nH]1 returned GLS inhibitor 20%, CCT chaperon mod -1, Tb PGK inh 6%, PI4K2A block 1 and PINK1 expr mod 9%.
Screening COc1ccc2nc(NC(=O)c3cc(C)oc3C)sc2c1 returned GLS inhibitor 6%, CCT chaperon mod 2, Tb PGK inh inconclusive, PI4K2A block -10 and PINK1 expr mod 5%.
Screening COc1ccc(-c2cc(C)cc3c2OC(CNC(=O)c2cc(C(C)C)on2)C3)nn1 (centres undefined) returned PINK1 expr mod 0%.
For COc1ccc(CN2CCCC(n3cc(C(=O)NC4CCCC4)nn3)C2)c(O)c1 (centres undefined) the results were PINK1 expr mod 3%.
COc1cccc(/C=N/Nc2ccnc(=O)[nH]2)c1O was read as GLS inhibitor 6%, CCT chaperon mod 2, Tb PGK inh -18%, PI4K2A block inconclusive and PINK1 expr mod -1%.

High-throughput results (PubChem)
